# This is a sample that favours compounds with a hit; in the whole collection about 4.6% have one here.
# PNC inhibitor: inhibitors of perinucleolar compartment assembly; actives 3.1% (n = 140,000); PC3M PTB-GFP, PNC prevalence imaging, 16 h; stronger effect = lower value; activity change (PNC), negative = inhibition, % at 10 µM;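 active means readout at or below -70, meaning at least 70% loss of cells showing the perinucleolar compartment, a nuclear body marking cancer cells; inconclusive means readout between -30 and a set limit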
#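 PC3M cells stably expressing PTB-GFP, 750–1000 cells/well, treated 16 h at 37 °C with compound (23 nl of library stock), in duplicate. After paraformaldehyde fixation and Hoechst stain, imaged at 20x; PNC prevalence scored by image analysis.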
# Tau fibril FP: inhibitors of human tau fibril formation. P10636. Potency, µM (series often up to 57.7 µM), actives largely listed as inhibitors. actives 0.39% (n = 280,000). K18 P301L tau heparin fibrillization, Alexa594 FP, 6 h; further: nearly all actives have a fitted effect of over 55% in size
#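 Read-out: fluorescence polarization of Alexa 594-labeled tau (0.24 uM), 555 nm excitation, 632 nm emission. Mixtures held 15 uM unlabeled K18 P301L, compound and 20 uM heparin, pH 7 acetate buffer, incubated 6 hr at 37 C.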
# TRb-SRC2 inh: disrupts binding of human TR beta to SRC2. P10828. TRbeta-SRC2 peptide binding, fluorescence polarization; receptor liganded with 1 µM T3. Potency, µM (doses to about 106 µM), hits mostly inhibitors. actives 0.065% (n = 280,000); further: nearly all actives have a fitted effect of over 50% in size
# Target sequence (P10828 whole entry, looked up): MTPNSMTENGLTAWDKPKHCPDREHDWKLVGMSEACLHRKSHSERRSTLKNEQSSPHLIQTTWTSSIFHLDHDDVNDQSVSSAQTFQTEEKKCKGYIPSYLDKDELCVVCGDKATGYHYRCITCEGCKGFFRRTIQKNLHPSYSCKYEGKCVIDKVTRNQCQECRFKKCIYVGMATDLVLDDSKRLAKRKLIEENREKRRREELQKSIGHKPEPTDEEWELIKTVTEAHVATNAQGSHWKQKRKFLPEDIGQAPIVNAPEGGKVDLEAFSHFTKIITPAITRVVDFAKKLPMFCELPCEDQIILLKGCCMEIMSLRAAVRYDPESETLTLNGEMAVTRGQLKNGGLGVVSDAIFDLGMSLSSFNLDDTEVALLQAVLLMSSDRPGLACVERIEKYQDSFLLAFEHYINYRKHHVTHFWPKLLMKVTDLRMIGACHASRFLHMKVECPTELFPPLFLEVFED
#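 Quantitative HTS by FP: 0.6 uM TRb LBD, 20 nM labeled SRC2 20-mer, 1 uM T3, 5% DMSO; 5 hr ambient incubation; % activity per concentration and potencies from concentration series.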
# Tau fluor counter: counter-screen for tau fibril formation inhibitors; tau K18 P301L Alexa594 fluorescence, heparin fibrillization; actives 0.93% (n = 280,000); Potency, µM (top dose mostly 57.7 µM); further: nearly all actives have a fitted effect of over 55% in size
#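 Human tau K18 P301L (15 uM unlabeled, 0.24 uM Alexa 594-labeled) in 100 mM sodium acetate pH 7 with 20 uM heparin, 6 hr at 37 C. ThT 30 uM added, 1 hr ambient; Alexa 594 FP and total fluorescence read at 555/632 nm.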
# Tau fibril ThT: blocks human tau fibril formation measured by thioflavin T. P10636. recombinant tau K18 P301L (four-repeat tau fragment), heparin-induced fibrillization, ThT fluorescence. Potency, µM (top dose mostly 57.4 µM), most hits filed as inhibitors. actives 2.1% (n = 270,000). AID 1460; further: nearly all actives have a fitted effect of over 55% in size
#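 Tau K18 P301L fragment (15 uM unlabeled plus 0.24 uM Alexa 594-labeled) in 100 mM sodium acetate pH 7 with compound, fibrillization induced by 20 uM heparin for 6 hr at 37 C. Thioflavin T (30 uM) added, fluorescence read after 1 hr (ex 450, em 510 nm).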
# TexasRed fluor: counter-screen for TRb-SRC2 inhibitors: fluorescence interference | TRb/SRC2 Texas Red total fluorescence interference | Potency, µM (highest dose often 106 µM) | actives 0.29% (n = 280,000) | AID 1479; active means well fitted curve in either direction with a large enough effect; inconclusive means small, poorly fitted or top-dose-only effect
#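 Human TRβ ligand-binding domain (0.6 uM) and Texas Red SRC2 peptide (20 nM) in Tris buffer with 1 uM T3 and 5% DMSO were incubated with pinned compound for 5 hr at ambient temperature. Total fluorescence was computed as S + 2P (555/632 nm).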
# Hits are given with their value; i = inactive; ? = inconclusive; nt = not tested or not shown; [ ] = another dose, or the depositor's remark. Unless noted, the call rests on the fitted dose curve; in most records, active means well fitted curve in the direction sought with a large enough effect; inconclusive means small, poorly fitted or top-dose-only effect, or another doubt; inactive means no such curve, though single readings can be large; an effect the other way counts as inactive or inconclusive.
SMILES,PNC inhibitor,Tau fibril FP,TRb-SRC2 inh,Tau fluor counter,Tau fibril ThT,TexasRed fluor
Cc1cc2cc3c(cc2nc1SCc1ccccn1)OCCO3,?,i,i,i,i,i
COc1ccc2[nH]c(-c3ccccc3)cc2c1,nt,i,i,13µM[quencher],?,i
CCOC(=O)c1c(-n2cnnn2)sc2c1CCCC2,nt,i,i,i,i,i
CCN(CC)C(=S)Oc1c(Cl)cccc1Cl,nt,i,i,i,i,i
O=C(O)c1ccc(NCc2nc3ccccc3n2Cc2ccccc2)cc1,nt,i,i,i,i,i
CCCC1CCC(c2ccc(/C(N)=N/O)cc2)CC1 (stereo not drawn),nt,i,i,i,i,i
Cc1c(C(Nc2ccccn2)c2ccccc2)c(=O)n(-c2ccccc2)n1C (stereo not drawn),-100.0,i,i,i,i,i
COc1ccc(C(C)(C)C)cc1NC(=O)Nc1ccc2c(c1)OCO2,i,?,i,14µM[quencher],?,i
N#Cc1cc(Sc2ccccn2)c([N+](=O)[O-])cc1C#N,nt,i,i,?,14µM,i
CSc1nc2ccc(Cl)cc2[nH]1,i,i,i,i,i,i
COC(=O)C1=C(C)NC(=O)/C1=C\c1cc(C)n(-c2cc(C)cc(C)c2)c1C,i,i,i,?,20µM,i
CN(C)c1ccc(/C=C2\SC(=O)N(CCc3nnc(N)s3)C2=O)cc1,nt,i,i,i,?,i
O=C(c1cc2ncc(CCCl)cn2n1)N1CCCCCC1,i,i,i,i,i,i
Cc1cc(NS(=O)(=O)c2ccc(Nc3nc(-c4sc(NC(=O)c5ccccc5)nc4C)cs3)cc2)no1,i,i,i,16µM[quencher],20µM,i
O=C(NNC1=NCCC1)c1cccc(Br)c1,i,i,i,i,i,i
Cc1cccc(NC(=S)N/N=C/c2c[nH]c3ccccc23)c1,-82,?,i,8.9µM[quencher],16µM,i
FC(F)(F)c1ccc2c(c1)N1CCCC1CN2 (stereo not drawn),nt,i,i,?,17.8µM,i
N#C/C(=C\c1ccncc1)c1nc2ccccc2o1,nt,i,i,i,i,i
O=C(O)CCCCCN1C(=O)/C(=C\c2cn(-c3ccccc3)nc2-c2cccs2)SC1=S,nt,i,i,i,14µM,i
O=C(Nc1ccccc1)c1ccc(NCCc2ccccc2)c([N+](=O)[O-])c1,?,?,i,i,i,i
Cc1cccn2c(/C=N/OCc3ccc(F)cc3)c(-c3ccc(Cl)cc3)nc12,-108.8,i,i,i,i,i
O=C1/C(=C\c2ccc(-c3ccccc3[N+](=O)[O-])o2)C(c2ccccc2)=NN1c1ccccc1,-86,i,i,?,?,i
O=C1CC(c2cccc([N+](=O)[O-])c2)c2cc3c(cc2N1)CCC3 (stereo not drawn),nt,i,i,i,?,i

# From PubChem BioAssay
